Assay outcomes as filed in PubChem.
CD11b adhes enh – enhancers of CD11b/CD18 adhesion to fibrinogen, primary screen, K562 cells, luminescence. ATPlite luminescence. activation, % at 10 µM. actives 0.07% (n = 93,000). AID 1499, 2009;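 active = 10 µM primary screen giving 50% or more activity, confirmed by 40% or more on retest at that dose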
Target sequence (P05107 whole entry, looked up, other chains not shown): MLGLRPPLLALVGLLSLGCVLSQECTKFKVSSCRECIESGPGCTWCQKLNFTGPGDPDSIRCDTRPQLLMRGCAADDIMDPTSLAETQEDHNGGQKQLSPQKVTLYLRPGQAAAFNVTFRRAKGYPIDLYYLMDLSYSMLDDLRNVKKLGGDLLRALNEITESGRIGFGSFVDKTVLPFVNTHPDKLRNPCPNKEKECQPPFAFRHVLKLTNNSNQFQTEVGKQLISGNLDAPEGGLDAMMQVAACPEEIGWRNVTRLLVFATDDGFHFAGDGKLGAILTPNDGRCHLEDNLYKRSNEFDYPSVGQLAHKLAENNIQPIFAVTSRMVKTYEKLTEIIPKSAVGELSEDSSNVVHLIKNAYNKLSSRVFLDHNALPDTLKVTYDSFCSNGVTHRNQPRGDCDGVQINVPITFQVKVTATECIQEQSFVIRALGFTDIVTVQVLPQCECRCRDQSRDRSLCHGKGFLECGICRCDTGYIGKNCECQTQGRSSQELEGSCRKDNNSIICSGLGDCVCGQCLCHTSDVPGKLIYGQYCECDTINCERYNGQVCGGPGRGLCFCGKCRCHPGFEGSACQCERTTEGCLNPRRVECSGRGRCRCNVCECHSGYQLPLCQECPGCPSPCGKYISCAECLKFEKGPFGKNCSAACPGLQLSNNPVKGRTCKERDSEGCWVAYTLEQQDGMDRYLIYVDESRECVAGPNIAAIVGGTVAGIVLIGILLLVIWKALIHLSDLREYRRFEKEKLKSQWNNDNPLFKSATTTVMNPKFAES
Mac1 fbg inh – inhibitors of CD11b/CD18 adhesion to fibrinogen, primary screen, K562 cells, luminescence; inhibition, % at 10 µM; AID 1497, 2009; ATPlite luminescence; Mn2+ added to activate the integrin; actives 0.54% (n = 93,000);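 active = primary inhibition of 50% or more at 10 µM, then 40% or more on retest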
Ecoli WT expand – growth inhibitors of wild-type E. coli, primary screen, strain BW25113, expanded library, OD600. actives 0.15% (n = 98,000). growth inhibition, % at 100 µM. OD600 absorbance. AID 710, 2007;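 active = growth inhibition above about 50% at one test dose, limit read from the data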;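 also: growth measured after 20 h incubation at 37 °C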
Cav32 inh – Cav3.2 calcium influx blockers – cell-based, Fluo-4 calcium fluorescence, FDSS, MLSMR library, primary screen. Voltage-dependent T-type calcium channel subunit alpha-1H (Homo sapiens), O95180. Cav3.2-expressing cells; hits give low values. B-score at 10 µM. actives 4% (n = 100,000). AID 449739, 2010;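 active = single-dose well whose peak fluorescence ratio is a statistical outlier from its plate by either plate-standardised score or position-corrected B-score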
* marks the source's active call; other numbers are inactive results. The entries come from a sample that favours hits as a whole.

How did COc1ccc(OCCSc2n[nH]c(N)n2)cc1 do in these assays?
CD11b adhes enh: 0.4; Mac1 fbg inh: -0.1; Ecoli WT expand: 1.0; Cav32 inh: -0.146

How did Cc1ccc(O)c(Sc2cc(C)ccc2O)c1 do in these assays?
CD11b adhes enh: 0.0; Mac1 fbg inh: 28.8; Ecoli WT expand: 45.0

Results for COC(=O)C1=C(C)N(C)C(C)=C(C(=O)OC)C1c1ccc(Cl)cc1 ?
CD11b adhes enh: 2.1; Mac1 fbg inh: -3.3; Ecoli WT expand: 7.0; Cav32 inh: -0.0542

Results for COc1ccc(Br)cc1/C(C)=N/NC1=NCCN1 ?
CD11b adhes enh: -5.5; Mac1 fbg inh: 74.4*; Ecoli WT expand: 8.0; Cav32 inh: 0.297

How did CCCc1cc(-c2n[nH]c(=S)n2C(C)c2ccccc2)cs1 (centres undefined) do in these assays?
CD11b adhes enh: -3.0; Mac1 fbg inh: 10.4; Ecoli WT expand: 6.0; Cav32 inh: -4.61*

What do the screens show for `Cc1n[nH]c(C)c1CCOc1ccc(C(C)C)cc1`?
CD11b adhes enh: -9.6; Mac1 fbg inh: 86.9; Ecoli WT expand: 20.0; Cav32 inh: -5.39*

What do the screens show for `CCOC(=O)N1CCC(N(CCN(C)C)C(=S)Nc2cc(C)cc(C)c2)CC1`?
CD11b adhes enh: -1.4; Mac1 fbg inh: 0.4

How did Cc1cc(C(=O)CSc2nc3ccccc3o2)c(C)n1CC1CCCO1 (centres undefined) do in these assays?
CD11b adhes enh: -1.4; Mac1 fbg inh: 7.7; Ecoli WT expand: -9.0; Cav32 inh: -0.578

How did O=C(c1cc(-c2ccc(O)cc2)on1)N1CCc2ccccc2C1 do in these assays?
CD11b adhes enh: -1.4; Mac1 fbg inh: 10.5; Ecoli WT expand: 2.0; Cav32 inh: -6.23*

Results for O=C(CSc1nc2[nH]ncc2c(=O)[nH]1)N1CCCCC1 ?
CD11b adhes enh: -3.0; Mac1 fbg inh: -1.7

Results for CCOC(=O)c1c(C)[nH]c(C(=O)CN2C(=O)NC(CC)(c3ccccc3)C2=O)c1C (centres undefined) ?
CD11b adhes enh: 5.9; Mac1 fbg inh: 37.6; Ecoli WT expand: 0.0; Cav32 inh: -5.72*

Results for O=[N+]([O-])c1ccc(N2CCC(=NOCc3ccc(Cl)cc3)CC2)cc1 ?
Ecoli WT expand: -14.0; Cav32 inh: -5.71*

What do the screens show for `CN(C)c1oc(-c2ccccc2Cl)nc1S(=O)(=O)c1ccccc1`?
CD11b adhes enh: 1.1; Mac1 fbg inh: -3.9; Ecoli WT expand: -18.0; Cav32 inh: -6.29*

How did N#CC(c1ccc(F)cc1)c1ccc(C(=O)c2ccccc2)cc1 (centres undefined) do in these assays?
CD11b adhes enh: -3.6; Mac1 fbg inh: 64.5; Ecoli WT expand: -8.0; Cav32 inh: -0.832

Results for N#Cc1nc(COc2ccccc2Cl)oc1N1CCCCCC1 ?
Ecoli WT expand: -3.0; Cav32 inh: 0.584

How did COCCn1c(SCC(=O)N(C(C)C)C(C)C)nnc1-c1cc2ccccc2cc1O do in these assays?
CD11b adhes enh: 4.1; Mac1 fbg inh: 2.3; Ecoli WT expand: 0.0; Cav32 inh: -1

What do the screens show for `CC(=O)N(CCC(Cc1ccccc1)c1ccc2c(c1)OCO2)Cc1ccc(Cl)cc1` (centres undefined)?
CD11b adhes enh: 14.5; Mac1 fbg inh: -13.6; Ecoli WT expand: -10.0; Cav32 inh: -3.08*

Results for COc1cccc(OC)c1OCCCc1c(C)n[nH]c1C ?
CD11b adhes enh: -6.5; Mac1 fbg inh: 12.0; Ecoli WT expand: 3.0; Cav32 inh: 0.241

How did Cn1nnnc1SCC(=O)NC1CCCCC1 do in these assays?
CD11b adhes enh: -0.8; Mac1 fbg inh: -1.4; Ecoli WT expand: 0.0; Cav32 inh: -0.595

What do the screens show for `CCCCn1c(=O)n(CC(=O)Nc2ccc(OC)c(Cl)c2)c(=O)c2c1nc(CO)n2CCC`?
CD11b adhes enh: 3.6; Mac1 fbg inh: -1.8; Ecoli WT expand: -1.0; Cav32 inh: -5.51*

What do the screens show for `C=CCn1cc(C(=O)NCc2ccco2)c(=O)c2cc(S(=O)(=O)N3CCCCCC3)ccc21`?
CD11b adhes enh: -7.7; Mac1 fbg inh: 10.8; Ecoli WT expand: -22.0; Cav32 inh: -4.86*

What do the screens show for `Cn1nc(C(F)(F)F)c(/C=N/OC(=O)c2ccccc2Cl)c1SCc1ccccc1Cl`?
CD11b adhes enh: -6.7; Mac1 fbg inh: 7.8; Ecoli WT expand: -3.0; Cav32 inh: -6.56*

What do the screens show for `COCc1cc(Sc2cccc(Cl)c2Cl)nc(-c2ccccc2)n1`?
CD11b adhes enh: -4.9; Mac1 fbg inh: -14.6; Ecoli WT expand: -3.0; Cav32 inh: -1.02

Results for CCCN(CCC)S(=O)(=O)c1ccc(NS(=O)(=O)c2ccc(F)cc2)cc1 ?
CD11b adhes enh: -4.4; Mac1 fbg inh: 35.1; Ecoli WT expand: 23.0; Cav32 inh: -3.9*

How did C#CCNC(=O)C1=C[C@@H](c2csc3ccccc23)C[C@@H](OCc2ccc(CO)cc2)O1 do in these assays?
Cav32 inh: -0.678

Results for CCCCC(c1nnnn1CC1CCCO1)N1CCN(c2cc(Cl)ccc2C)CC1 (centres undefined) ?
CD11b adhes enh: 9.5; Mac1 fbg inh: 1.4; Ecoli WT expand: -23.0; Cav32 inh: -5.27*

What do the screens show for `NC(N)=N/N=C/c1ccc(OCc2ccccc2)cc1`?
CD11b adhes enh: -1.3; Mac1 fbg inh: 36.4; Ecoli WT expand: 99.0*; Cav32 inh: 1.11

How did O=C(c1cc2ccccc2c(=O)o1)N1CCc2ccccc2C1 do in these assays?
Ecoli WT expand: -6.0

Results for O=C1OC(c2ccc(Cl)cc2)/C(=C(/O)c2ccccc2)C1=O (centres undefined) ?
CD11b adhes enh: 4.3; Mac1 fbg inh: -2.7; Ecoli WT expand: -7.0; Cav32 inh: -2.24

How did O=C(CCSCc1cccc(Cl)c1)NCCc1ccc(Cl)cc1 do in these assays?
CD11b adhes enh: -0.1; Mac1 fbg inh: -0.6

Results for O=C(Nc1cccc(Cl)c1)c1ccc2c(=O)n3c(nc2c1)CCCCC3 ?
CD11b adhes enh: -3.6; Mac1 fbg inh: 12.3; Ecoli WT expand: -14.0; Cav32 inh: -5.66*

How did O=C(NC(Cc1ccccc1)C(=O)OCC(=O)N1CCc2ccccc21)c1ccco1 (centres undefined) do in these assays?
CD11b adhes enh: 1.2; Mac1 fbg inh: -3.5; Ecoli WT expand: -1.0; Cav32 inh: -4.66*

Results for COc1ccc(-c2nc(-c3cccc(C)c3)[nH]c(=O)c2C#N)cc1 ?
CD11b adhes enh: -1.7; Mac1 fbg inh: 4.2; Ecoli WT expand: -10.0; Cav32 inh: -0.103

Results for CC(C)(C(=O)c1cccnc1)c1cccnc1 ?
Cav32 inh: 0.891

How did CCc1ccc2[nH]c(=O)c(CN(Cc3ccccc3)C(=O)Nc3ccccc3OC)cc2c1 do in these assays?
CD11b adhes enh: -2.1; Mac1 fbg inh: 11.5; Ecoli WT expand: 2.0; Cav32 inh: -4.34*

What do the screens show for `COc1cc(OC)cc(C(=O)NC(=S)NNC(=O)Cc2cccs2)c1`?
CD11b adhes enh: -2.8

Results for OCc1cccnc1 ?
Cav32 inh: -0.223
